A selection: hits, their analogues and other compounds. The true share with any hit is near 1.8%.
aDG glyco up = increases alpha dystroglycan glycosylation. activation, % at 10 µM. Pro5-aDG cells, alpha-DG glycosylation AlphaScreen (IIH6); 0% Pro5, 100% B10-LARGE cell signal. actives 0.22% (n = 360,000);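 active = activation of at least 8% versus controls, or a plate z-score of at least 8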;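 note: Pro5 are CHO cells carrying HIG-tagged alpha-DG that lacks glycosylation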
AI-2 QS mod = modulates the Vibrio harveyi AI-2 quorum sensing system; activity change, % at 7.5 µM; Vibrio harveyi JMH597 AI-2 luminescence/OD600 ratio, 9 h; active compounds read low; strain lacks LuxN and CqsS sensors; 0 = neutral-control median; AID 2094; actives 0.4% (n = 300,000); in the data active = activity change below about -75%, passing the limit was not always enough;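 note: luminescence divided by OD600 gain over 9 h not by final OD600 alone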
Bfl-1 A1 inh = inhibitors of the anti-apoptotic protein A1, read as caspase activation; MEF A1-2A-BIM cells, Caspase-Glo 3/7 luminescence, 3 h; percent of clofoctol response, vehicle zero; caspase activation, % (test concentration not listed); actives 0.066% (n = 330,000); AID 2462;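 active = over half of replicate activation scores above 10%, or exactly half above 10 with the replicate mean above 10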
Mot1-301 SUMO = blocks SUMOylation pathway, rescuing yeast Mot1-301 growth; S. cerevisiae Mot1-301 growth rescue, ATP luminescence, 38.5C; percent above DMSO median, 100 means doubled; growth rescue, % at 18.8 µM; actives 1% (n = 320,000); AID 2716;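 active = every valid replicate shows activation above 250% relative to neutral control wells; inactive = the rest, any valid replicate at or below 250%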;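 note: OY570 slx delta 5 strain wells were the positive control but not used for scaling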
ARNT-TACC3 inh = disrupts binding between human ARNT and TACC3. actives 0.66% (n = 390,000). AlphaScreen His-ARNT PAS-B/GST-TACC3 binding, luminescence; TACC3 fragment carries E629A point mutation. inhibition, % at 9.99 µM. Q9Y6A5. AID 623870;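 active = mean inhibition of replicates at least 50% and at least half of replicates each reaching 50%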;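 note: 0% = complete ARNT plus TACC3 wells and 100% = ARNT alone without TACC3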
Mot1 SUMO dose = inhibits SUMO pathway, affecting Mot1-301 yeast growth; shares compounds with Mot1-301 SUMO; S. cerevisiae Mot1-301 galactose growth, ATP luminescence, 24 h; -100 = growth of slx-deleted rescue strain; growth activity, percent, % at 42 µM; 2,300 tested, under 10 active; AID 493004;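 active = Signal drops as the depositor expects, and the fitted half-maximal dose is no more than ten times the top valid tested dose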;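 note: more negative values mean stronger growth rescue toward the control strain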
* marks the source's active call; other numbers are inactive results; . = no result shown; + = active, no number.

SMILES	aDG glyco up	AI-2 QS mod	Bfl-1 A1 inh	Mot1-301 SUMO	ARNT-TACC3 inh	Mot1 SUMO dose
CCOC(=O)N1CCN(C(=O)CSc2ncnc3ccccc23)CC1	0	33	0	20	-4	.
Cc1nc(CSc2nnc3scc(-c4ccccc4)n23)cs1	0	16	.	+	-12	1
CN(C)c1ccc(C(C[N+](=O)[O-])c2c(N)n(C)c(=O)n(C)c2=O)c(F)c1C#N (stereo not given)	0	30	0	78	1	.
CCc1noc(C)c1C(=O)OCC(=O)Nc1c(F)cccc1F	0	2	0	-1	-6	.
O=C(COc1ccccc1)NCCS(=O)(=O)N1CCN(c2ccccc2)CC1	0	13	1	380*	-3	0
CC(C)(C)c1ccc(C(=O)COC(=O)CN2C(=O)NC3(CCCC3)C2=O)cc1	0	11	1	522*	-5	0
CCc1nc(SCC(=O)Nc2ccc(F)cc2F)c2c(=O)n(C)c(=O)n(C)c2n1	0	12	0	-5	1	.
CC(C)Sc1nc2ccccc2n1CC(=O)NCc1ccc2c(c1)OCO2	0	22	1	0	-1	.
CC(=NNC(=S)N1CCN(c2ccccn2)CC1)c1ccccn1	0	.	.	.	22	.
Cc1[nH]oc(=O)c1N=Nc1ccccc1	0	24	-1	465*	.	1
O=C(Cn1sc2ccccc2c1=O)NC12CC3CC(CC(C3)C1)C2	0	15	-4	387*	1	4
CSc1nnc(-c2cc3c(s2)-c2ccccc2CC3)o1	0	23	-1	3	-3	.
NC(=O)CC(NC(=O)Cc1ccc(Br)cc1)c1ccc(NCCN2CCCCC2)c([N+](=O)[O-])c1 (stereo not given)	0	20	1	-8	-6	.
O=C(N[C@H]1CC[C@@H](CCNS(=O)(=O)c2ccc(F)cc2)O[C@@H]1CO)c1cnccn1	.	.	.	.	0	.
CC(C)NC(=O)C1(C)CCN1Cc1ccc(Cl)cc1 (stereo not given)	2	.	.	.	.	.
COc1ccc2c(c1)OC[C@H]1[C@H]2N2C(=O)c3cc(C)ccc3NC(=O)[C@@]2(C)[C@H]1c1ccccc1	0	.	1	+	-9	0
COc1cc(/C=C(\C#N)C(=O)NCc2cccs2)ccc1O	0	11	1	137	-3	.
COc1cccc(-c2cc(C(F)(F)F)nc(N3CCN(c4ccccc4)CC3)n2)c1	0	26	0	14	-8	.
N#CCCN(C(=O)COC(=O)c1ccc(S(=O)(=O)Nc2ccccc2)cc1)c1ccccc1	0	19	-1	+	-2	0
CCCCN(C)C(=O)CCC(=O)Nc1ccc2nc(N3CCN(C)CC3)cc(C)c2c1	0	11	1	449*	-2	0
O=c1cc(C(F)(F)F)c2sc(N3CCCCC3)nc2[nH]1	0	-8	-1	429*	.	0
O=C1c2cccc3c(N4CCCCC4)ccc(c23)C(=O)N1CCO	0	9	0	424*	-23	1
C=CCN(C(=O)CNC(=O)c1ccco1)C(C(=O)NC1CCCCC1)c1ccc(F)cc1 (stereo not given)	0	1	0	.	-5	.
CC12CC3(C)CC(C)(C1)CC(C(=O)NC(=S)N1CCCC1)(C2)C3	0	31	1	766*	0	1
CS(=O)(=O)N1CCC(Oc2ccccc2C(=O)NC2CCOC2)CC1 (stereo not given)	0	11	0	-18	-19	.
SMILES	aDG glyco up	AI-2 QS mod	Bfl-1 A1 inh	Mot1-301 SUMO	ARNT-TACC3 inh	Mot1 SUMO dose
CCn1c(O)c(N=NC(=O)CNC(=O)/C=C/c2ccccc2)c2ccccc21	0	4	1	9	-4	.
O=C1c2ccccc2S(=O)(=O)N1Cc1cc(=O)n2ccsc2n1	0	10	-1	383*	.	1
Cc1ccccc1NC(=O)/C(C#N)=C\c1cn(CC(=O)O)c2ccccc12	-1	10	0	9	.	.
O=C(NCc1ccccc1Cl)c1ccc2c(c1)OCO2	0	-3	1	650*	-11	-1
Cc1ccc(/C=C/C(=O)c2ccc([N+](=O)[O-])o2)cc1	.	10	7.9*	+	.	0
CC1CCCC2(C1)NC(=S)N(c1ccccc1)N2 (stereo not given)	0	3	-1	122	0	.
CC(=O)N1N=C(N)SC12CCCC2	0	6	-1	+	3	0
COc1ccc(C(=O)N2CCSCC2)cc1OC1CCN(C(C)=O)CC1	0	22	0	0	4	.
COc1ccc(-c2nnc(SCC(C)C)o2)cc1	0	5	-4	584*	-5	1
COc1ccc(C(C)=O)cc1COc1cccc2c1OC(C)(C)C2	0	12	-2	-3	-1	.
COc1ccccc1-n1nnnc1SCC(=O)Nc1ccc(C)c(N)c1	0	19	0	455*	-21	0
COc1ccc2cc3c(N)nn(C(=O)c4ccccc4Cl)c3nc2c1	0	2	1	501*	29	0
Cc1cc(C)c2cc(C)c3nnc(SCC(=O)NCc4ccc5c(c4)OCO5)n3c2c1	0	35	0	621*	10	0
CN(C(=S)NC1=CCS(=O)(=O)C1)C1CCCCC1	0	22	0	581*	-10	-1
Cc1ccccc1C(=O)Oc1cc(N)n(S(=O)(=O)c2ccccc2)n1	0	10	1	-11	1	.
CCC(=O)Nc1ccc2c(c1)C(=O)N(C)C[C@H](OC)[C@H](C)CN(C(=O)CC)[C@@H](C)CO2	.	.	.	.	-3	.
CC(C)C1OC2(C)OC(=N)C1(C#N)C(C#N)(C#N)C2c1ccccc1 (stereo not given)	0	53	0	414*	-10	1
COC(=O)CCCC(=O)NCC1(N(C)Cc2ccccc2)Cc2ccccc2C1	0	11	1	387*	-12	1
Fc1cccc(Cl)c1CSc1nnc(CN2CCOCC2)n1-c1ccccc1	0	19	0	551*	2	0
CN(C)c1ccc(NC(=O)CSc2nc(N)c(C(=O)Nc3ccc(N(C)C)cc3)s2)cc1	3	5	0	466*	.	0
COc1ccc(OC)c(NC(=O)CN(C)CC(=O)Nc2ccccc2Cl)c1	0	10	1	-2	0	.
CNc1csc(C)c(C)c1=O	0	15	1	448*	3	0
CS(=O)(=O)Nc1ccccc1C(=O)NCCSCc1ccccc1	0	1	0	523*	0	0

Screening data as filed in PubChem BioAssay.
